Data on 40 molecules can be found in ChEMBL document CHEMBL1157539, “Thousands of chemical starting points for antimalarial lead identification” (Nature, 2010).

In this assay the test system is Plasmodium falciparum. As to the kind of experiment: GSK_TCMDC: Inhibition of Plasmodium falciparum Dd2 in whole red blood cells, using parasite LDH activity as an index of growth. Test compounds present at 2uM. Format: functional.
`Cc1cc(Nc2nc(Nc3cccc(Cl)c3)nc3ccccc23)n[nH]1` came in with an Inhibition of 95%.

Molecule `CCC(O)c1ccc(Br)cc1NC(=O)c1cccc(Cl)c1` (stereo not given) gave an Inhibition of 52%.

`COc1ccc(OC(C)CNC(=O)c2cc([N+](=O)[O-])ccc2-c2ccc(OC)cc2)cc1` (stereo not given): the Inhibition was determined as 44%.

As to `CCCNC(=O)c1cncc(-c2ccc(CNCCCc3ccccc3)cc2)c1.O=C(O)C(F)(F)F`, the Inhibition came out at 29%.

Regarding `CCCCCn1c(Sc2ccc(C#N)c([N+](=O)[O-])c2)nnc1-c1ccccc1`, the Inhibition was found to be 15%.

Regarding `Cc1ccc(F)cc1S(=O)(=O)Nc1ccc(CCN2CCC(N3CCCCC3)CC2)cc1`, the Inhibition worked out at 15%.

Consider `CS(=O)(=O)c1ccc(CCNCc2ccc(-c3ccc(CN(C(=O)C4CCCC4)C4CCN(Cc5ccccc5)CC4)cc3)nc2)cc1.O=C(O)C(F)(F)F`, for which the Inhibition is 20%.

As for `O=C(c1cc(OC(F)(F)F)ccc1O)N1CCN(c2ccccc2)CC1`, the Inhibition is given as 1%.

As for `Cl.O=C(/C=C/c1ccc(F)cc1)NC1CCC(CCN2CCCN(c3ccc(C(F)(F)F)cn3)CC2)CC1` (stereo not given), the Inhibition amounted to 13%.

`CCCNCc1ccc(-c2ccc(CN(CCOC)C(=O)[C@H]3CCCO3)cc2)nc1.O=C(O)C(F)(F)F` showed an Inhibition of 6%.

For the molecule `CCCc1cc(Cc2cnc(N)nc2N)cc2c1OC(C)C2C.Cl` (stereo not given), the Inhibition was found to be 0%.

In the case of `O=C(/C=C/c1ccc(Cl)c(Cl)c1)NCCCCCN1CCC(C(=O)Nc2ccc(Cl)cc2)CC1`, the Inhibition was found to be 0%.

In turn, `NC1=NC(c2ccccc2)(c2ccccc2)C(=O)N1CCOc1ccccc1` showed an Inhibition of 57%.

`CCN(CC)CCN(Cc1ccc(-c2ccc(C(F)(F)F)cc2)cc1)C(=O)Cn1c(CCc2cccc(F)c2F)nc(=O)c2ccc(C(F)(F)F)cc21.O=C(O)C(O)C(O)C(=O)O`: the Inhibition amounted to 55%.

The molecule `CC(C)=CCc1c(-c2ccc(O)cc2O)oc2c3c(cc(O)c2c1=O)OC(C)(C)C=C3` [MORUSIN] returned an Inhibition of 8%.

Molecule `CCNc1cc(C(=O)N[C@@H](Cc2ccccc2)[C@H](O)CNCc2cc(OC)cc(OC)c2)cc(N2CCCS2(=O)=O)c1.Cl` returned an Inhibition of 86%.

With `O=C(Nc1ccc(Br)cc1)N(CCN1CCOCC1)CC(O)COCc1ccc(Cl)c(Cl)c1.O=C(O)C(F)(F)F` (stereo not given), the Inhibition was determined as 52%.

As to `CCN1CCN(CC(O)CNC(=O)Nc2ccc(Cl)cc2)CC1.O=C(O)C(F)(F)F` (stereo not given), the Inhibition turned out to be 99%.

Molecule `COc1ccc2c(=NN=Cc3ccncc3)cc(C)[nH]c2c1` had an Inhibition of 95%.

In turn, `CCOc1ccc(-c2n[nH]c(C(F)(F)F)c2-c2ccccc2OC)c(O)c1` came in with an Inhibition of 12%.

The molecule `CN(C)CCOc1ccc(-c2cc(-c3ccnc(N)n3)c(-c3ccc(Cl)c(O)c3)o2)cc1` yielded an Inhibition of 91%.

Molecule `O=C1C(c2ccccc2)=C(Nc2ccc(OC(F)(F)F)cc2)c2ccccc21` came in with an Inhibition of 96%.

As to `O=C(Nc1ccc(F)cc1F)NC1CCN(c2ccnc3cc(Cl)ccc23)C1.O=C(O)C(F)(F)F` (stereo not given), the Inhibition was found to be 82%.

On to `CC(=O)Oc1c(C2CCN(CCCCNC(=O)c3ccc(NC(=O)c4ccc(Cl)cc4)cc3)CC2)ccc2c1CCCC2`, for which the Inhibition came to 80%.

Consider `N#Cc1ccc(-c2ccc(C(=O)NCCCCN3CCC(c4ccncc4)CC3)cc2)cc1`, for which the Inhibition is recorded as 16%.

Molecule `CCCCCCCN1CCC(CCNc2ccnc3ccc(OC)cc23)CC1` had an Inhibition of 86%.

In turn, `CNc1ccc(CNCc2ccc(-c3ccc(-c4nc5cc(F)ccc5[nH]4)cc3)cc2)cc1.O=C(O)C(F)(F)F` showed an Inhibition of 95%.

`CC(C)CCN1CCCN(Cc2ccc(C(=O)Nc3ccc(Cl)cc3)cc2)CC1.O=C(O)C(F)(F)F` showed an Inhibition of 15%.

Molecule `O=C(Nc1ccc2c(c1)CCC2)N[C@H]1CCN(CCCCCNC(=O)C2CC2c2ccc(Cl)c(Cl)c2)C1` (stereo not given in full) had an Inhibition of 0%.

As to `N#Cc1cccc(C(=O)Nc2ccc(-c3cccc(CN4CCCC4)c3)cc2)c1.O=C(O)C(F)(F)F`, the Inhibition was found to be 79%.

Regarding `CNCCNCc1ccc(-c2cccc(-c3nc4cc(F)ccc4[nH]3)c2)cc1.O=C(O)C(F)(F)F`, the Inhibition is 1%.

Molecule `COCCN1CCC(CN(C)CC(C)(C)c2nc(-c3ccc(Cl)c(O)c3)c(-c3ccncc3)[nH]2)CC1.Cl` had an Inhibition of 10%.

`O=C(O)C(F)(F)F.O=S(=O)(Nc1ccc(-c2ccc(CN3CCCC3)cc2)cc1)c1cccc2cccnc12` gave an Inhibition of 10%.

With `CCN(CC)CCN(Cc1ccc(-c2ccc(Cl)cc2)cc1)C(=O)Cn1c(CCc2cccc(F)c2F)nc(=O)c2ccccc21.O=C(O)C(O)C(O)C(=O)O`, the Inhibition turned out to be 75%.

`Cc1cc(OCCCN2CCCCC2)ccc1NC(=O)COc1ccc(Cl)cc1C(=O)c1cc(C#N)cc(C(F)(F)F)c1` returned an Inhibition of 7%.

In turn, `CC1=C(C(=O)Nc2cc3cn[nH]c3cc2F)C(c2cccc(NS(C)(=O)=O)c2)CC(=O)N1` (stereo not given) gave an Inhibition of 97%.

With `COc1ccc2ncc(F)c(NC(=O)C3CCC(NCc4cc5c(F)cccc5[nH]4)CC3)c2n1.Cl` (stereo not given), the Inhibition is 29%.

The molecule `O=CO.c1ccc(-c2ccc(CNCCCNc3nc4ccccc4[nH]3)cc2)cc1` had an Inhibition of 0%.

`CN(CCCCCNC(=O)/C=C/c1ccc(Cl)c(Cl)c1)CCCCc1c[nH]c2ccccc12`: the Inhibition was determined as 15%.

For the molecule `CC(C)(C)NC(=O)c1ccc(Oc2ccc(OC(F)(F)F)cc2)c(NC(=O)C(C)(C)C)c1`, the Inhibition came out at 2%.

As a reminder, the Inhibition is the percentage by which the read-out fell short of the control.
